Source: PubChem (several laboratories)
An excerpt weighted towards active compounds, which were near 11% of everything screened.
INS promoter inh – inhibitors of insulin promoter-driven GFP, primary screen, imaging, TRM-6 cells (human fetal islet line), eGFP reporter, cell count; reporter expression induced with tamoxifen; inhibition, % at 2 µM; 130,000 compounds, 0.9% hits;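 active means inhibition above the mean plus 3 SD, with well images judged a real hit on visual review, cut at about 60% in these data, passing the limit was not always enough; inconclusive means inhibition over the cutoff but images rejected on review; inactive means inhibition not above the cutoff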
WT yeast gro inh – growth inhibition of WT strain, primary screen, mitochondrial fusion inhibitor project, WT and mutant strains, chemical genetic. mitochondrial fusion phenotypic screen. inhibition, % at 10 µM. 190,000 compounds, 2.1% hits. AID 1362, 2008; in the data active means inhibition above about 58%; tested in S. cerevisiae
Lmaj promast – Leishmania major promastigote growth inhibition, primary screen; 200,000 compounds, 9% hits; inhibition, % at 10 µM; AID 1063, 2008; Leishmania major promastigotes, resazurin fluorescence viability; in the data active means inhibition above about 50%;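 further: promastigotes grown with compound for 44 hours at 28 °C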
Autophagy HCS – autophagy modulators in MEF cells, primary screen, imaging, high-content, MEF GFP-LC3 | MEF GFP-LC3 puncta imaging; test concentration mostly 10 µM | calls only at 10 µM (by protocol) | 190,000 compounds, 0.98% hits | AID 463193, 2010;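 active means percentage of spot-positive cells more than 3 SD above its plate mean, without a fluorescence outlier flag or 80% toxicity; inconclusive means no clear call, values can overlap the other calls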
Insulin prom up – insulin promoter activators in MIN6 cells, imaging, high-content screening, mouse beta cells; z-score at 5 µM; 190,000 compounds, 0.3% hits; MIN6 insulin promoter-GFP reporter; hits give high values; AID 1625, 2009;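 active means z-score above 3 at 5 µM with at least 500 cells counted in the well; inconclusive means wells under 500 cells, flagged as cytotoxic or low count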
Hits are given with their value.

How did CN(Cc1ccc(O)cc1)C1CCCCC1 do in these assays?
INS promoter inh: 92.3; WT yeast gro inh: inactive; Lmaj promast: 93.3; Autophagy HCS: inactive; Insulin prom up: inactive

Results for CCN(CC)c1ccc(/C=C(/C#N)C(=O)NC(C)C)o1 ?
WT yeast gro inh: inactive; Lmaj promast: inactive; Autophagy HCS: inactive

Results for COc1ccc(NC(=O)CSc2nc3ccccc3c(=O)n2CCC(=O)N2CCCCC2)cc1 ?
INS promoter inh: inactive; WT yeast gro inh: inactive; Lmaj promast: 70.0; Autophagy HCS: inactive

How did Oc1ccccc1-c1nc(N2CCN(Cc3ccccc3)CC2)c2ccccc2n1 do in these assays?
WT yeast gro inh: inactive; Lmaj promast: inactive; Autophagy HCS: inactive; Insulin prom up: inactive

Results for COc1ccc([N+](=O)[O-])cc1NC(=O)c1ccc(-n2nc(C)cc2C)cc1 ?
INS promoter inh: inactive; WT yeast gro inh: inactive; Lmaj promast: inactive; Autophagy HCS: inactive; Insulin prom up: inactive

What do the screens show for `CCNC(=O)CCSc1nnc(-c2ccco2)o1`?
INS promoter inh: inactive; WT yeast gro inh: inactive; Lmaj promast: inactive; Autophagy HCS: inactive; Insulin prom up: inactive

Results for CC(/C=C/c1ccccc1)=N\NC(=O)c1cc(C)[nH]n1 ?
INS promoter inh: inactive; WT yeast gro inh: inactive; Lmaj promast: inactive; Autophagy HCS: inactive; Insulin prom up: inactive

Results for O=C(c1ccccc1)N1CCCC(c2nc3c(nnn3Cc3ccccc3)c(=O)[nH]2)C1 (stereo unspecified) ?
INS promoter inh: inactive; WT yeast gro inh: inactive; Lmaj promast: inactive; Autophagy HCS: inactive

Results for Nc1[nH][nH]c(=O)c1N=Nc1cccc(Cl)c1 ?
WT yeast gro inh: inactive; Lmaj promast: inactive; Autophagy HCS: inactive; Insulin prom up: inactive

What do the screens show for `O=C(NCc1cccs1)C1CCCN(S(=O)(=O)c2cnc[nH]2)C1` (stereo unspecified)?
WT yeast gro inh: inactive; Lmaj promast: inactive; Autophagy HCS: active; Insulin prom up: inactive

Results for COc1ccc(CC2(CO)CCN(Cc3ccc(NC(C)=O)cc3)CC2)cc1 ?
WT yeast gro inh: inactive; Lmaj promast: inactive; Autophagy HCS: inactive; Insulin prom up: inactive

How did OC(COc1ccc2c(c1)CCC2)CN1CCN(c2ccccc2F)CC1 (stereo unspecified) do in these assays?
INS promoter inh: inactive; WT yeast gro inh: inactive; Lmaj promast: 74; Autophagy HCS: inactive; Insulin prom up: inactive

Results for O=C(c1ccc(Br)cc1)N(c1ccccn1)C1CCCCC1 ?
Insulin prom up: inactive

What do the screens show for `CC(C)(C)c1cc(OS(C)(=O)=O)ccc1O`?
WT yeast gro inh: inactive; Lmaj promast: inactive; Autophagy HCS: inactive; Insulin prom up: inactive

How did C=CCCOc1ccccc1C(N)=O do in these assays?
Insulin prom up: inactive

Results for FC(F)(F)c1cccc(NC(=S)NCC2COc3ccccc3O2)c1 (stereo unspecified) ?
INS promoter inh: inactive; WT yeast gro inh: 88.7; Lmaj promast: 51.4; Autophagy HCS: inactive; Insulin prom up: inactive

What do the screens show for `CCCCNc1nc2ccccc2[nH]1`?
INS promoter inh: 100; Lmaj promast: inactive; Autophagy HCS: inactive; Insulin prom up: inactive

How did O=C(CSc1nnc(CNc2ccc(F)cc2)n1-c1ccccc1)N1CCOCC1 do in these assays?
INS promoter inh: inactive; WT yeast gro inh: inactive; Lmaj promast: inactive; Autophagy HCS: inactive; Insulin prom up: inactive

Results for CCc1ccc(NC(=S)NC2CC3CCCC(C2)N3Cc2ccccc2)cc1 (stereo unspecified) ?
WT yeast gro inh: inactive; Lmaj promast: 95.5; Autophagy HCS: inactive; Insulin prom up: inactive

What do the screens show for `O=C(CCCN1CCC(c2ccccc2)C1)c1ccc2c(c1)OCCO2` (stereo unspecified)?
INS promoter inh: inactive; WT yeast gro inh: inactive; Lmaj promast: 95; Autophagy HCS: inactive; Insulin prom up: inactive

How did CCOC(=O)C(=Cc1ccc(-n2ccnc2)cc1)C(=O)OCC do in these assays?
WT yeast gro inh: inactive; Lmaj promast: 79; Autophagy HCS: inactive; Insulin prom up: inactive

How did Cn1c(=O)n(C)c2cc(S(=O)(=O)N3CCN(c4ccccc4)CC3)ccc21 do in these assays?
Insulin prom up: inactive

What do the screens show for `O=C(NC(=S)NCCN1CCOCC1)c1ccccc1Cl`?
INS promoter inh: inactive; WT yeast gro inh: inactive; Lmaj promast: 58.3; Autophagy HCS: inactive; Insulin prom up: inactive

Results for COc1ccc(C(=O)OC(C(=O)c2ccccc2)c2ccccc2)cc1 (stereo unspecified) ?
INS promoter inh: inactive; WT yeast gro inh: inactive; Lmaj promast: inactive; Autophagy HCS: inactive; Insulin prom up: inactive

What do the screens show for `CC(C)OP(=O)(OC(C)C)C(O)c1ccc(N(C)C)cc1` (stereo unspecified)?
Insulin prom up: inactive

Results for Cc1nnc(SCC(=O)NNC(=O)CC#N)[nH]c1=O ?
INS promoter inh: inactive; WT yeast gro inh: inactive; Lmaj promast: inactive; Autophagy HCS: inactive; Insulin prom up: inactive

What do the screens show for `CCOC(=O)CSc1n[nH]c(-c2cccnc2)n1`?
INS promoter inh: inactive; WT yeast gro inh: 95; Lmaj promast: inactive; Autophagy HCS: inactive

What do the screens show for `C=CCN(C(=O)c1csnn1)C(C(=O)NC(C)(C)C)c1ccncc1` (stereo unspecified)?
WT yeast gro inh: inactive; Lmaj promast: inactive; Autophagy HCS: inactive; Insulin prom up: inactive

What do the screens show for `Cc1ccc2c(CC(=O)OCC(=O)Nc3ccc(Cl)cn3)coc2c1`?
INS promoter inh: inactive; WT yeast gro inh: inactive; Lmaj promast: 50.9; Autophagy HCS: inactive; Insulin prom up: inactive

How did Cc1ccc(CNC(=O)c2ccc(-n3cccc3)cc2)cc1 do in these assays?
INS promoter inh: 100; WT yeast gro inh: inactive; Lmaj promast: inactive; Autophagy HCS: inactive; Insulin prom up: inactive

Results for COc1cc(/C=N\Nc2nc3ccccc3[nH]2)cc(OC)c1OC ?
WT yeast gro inh: inactive; Lmaj promast: 57; Autophagy HCS: inactive; Insulin prom up: inactive

How did Cc1cc(C)c(OCCCCN(C)C)c(Br)c1 do in these assays?
INS promoter inh: inactive; WT yeast gro inh: inactive; Lmaj promast: 85; Autophagy HCS: inactive; Insulin prom up: inactive

Results for CN(C)c1nc(SCc2ccccc2Cl)nc2c1CCCC2 ?
INS promoter inh: inactive; WT yeast gro inh: inactive; Lmaj promast: inactive; Autophagy HCS: inactive; Insulin prom up: inactive

How did CC(=O)c1sc(N/N=C\c2ccc(Br)cc2)nc1C do in these assays?
INS promoter inh: inactive; WT yeast gro inh: 60; Lmaj promast: inactive; Autophagy HCS: inactive; Insulin prom up: inactive

What do the screens show for `CCN(CC)CCN(Cc1cc2cc(C)cc(C)c2[nH]c1=O)C(=S)NCc1ccco1`?
INS promoter inh: inactive; WT yeast gro inh: inactive; Lmaj promast: inactive; Autophagy HCS: inactive

How did CC(C)OC(=O)c1c(NC(=O)CCC(=O)O)sc2c1CCCCC2 do in these assays?
INS promoter inh: 66.7; WT yeast gro inh: inactive; Lmaj promast: inactive; Autophagy HCS: inactive; Insulin prom up: inactive
